Source: PubChem BioAssay (National Center for Advancing Translational Sciences (NCATS))
Shown are actives, neighbours in structure and some others; about 3% of the full set was active somewhere.
PLK1 PBD inh: PLK1 (human) polo-box domain binding inhibition | Plk1 PBD binding of FITC phosphopeptide, fluorescence polarization | AID 720504 | Potency, µM, inactives show max response, negative = inhibition, most hits filed as inhibitors | P53350 | 360,000 tested, 2.8% active; also: series mostly up to about 57 µM; % is scaled to controls: 0 for no effect and ±100 for the full control effect; nearly all actives have a fitted effect of over 65% in size
PTAP TSG101 blk: blocks PTAP/TSG101 interaction to inhibit HIV-1 budding | Q99816 | Fluorescence polarization, FITC-PTAP peptide / Tsg101 binding | Potency, µM (titrated, usually from 115 µM), inactives show top-dose activity change, negative = inhibition, most hits filed as inhibitors | 340,000 tested, under 10 active | AID 493005; active = well fitted inhibition curve with a large enough effect in the main read-out, with a control signal flat, not every such curve was filed as active; inconclusive = small, poorly fitted or top-dose-only effect, or effect the other way, or a change in a side signal; inactive = no such curve, though single readings can be large or run the other way; also: % of control where 0% means no effect
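FP read-out: FITC-PTAP peptide, 50 nM final, binding Tsg101 binding domain, 10 uM final; 20 min, r.t.; 10 mM HEPES pH 7.5, 0.15 M NaCl, 0.01% Tween 20, 3 mM EDTA, 0.1 mM TCEP.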
USP1-UAF1 inh: USP1/UAF1 (human) deubiquitinase inhibition | 390,000 tested, 0.23% active | Potency, µM (titrated, usually from 57.1 µM), for inactives: top-dose activity change, negative = inhibition, most hits filed as inhibitors | recombinant USP1/UAF1, Ub-Rhodamine cleavage fluorescence; also: % is scaled to controls: 0 for no effect and ±100 for the full control effect; nearly all actives have a fitted effect of over 60% in size
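In this screen, compounds sit with the deubiquitinase complex (1nM) for 15 min at room temperature before Ub-Rho is added at 150nM final. Fluorescence rise is then followed for 6 reads every 60 seconds.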
VDR inh: blocks the human vitamin D receptor; VDR-SRC2-3 peptide fluorescence polarization, 2 h; Potency, µM, for the others: max response, negative = inhibition, actives largely listed as inhibitors; 400,000 tested, 0.93% active; also: % is scaled to controls: 0 for no effect and ±100 for the full control effect
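Fluorescence polarization assay measuring small-molecule disruption of VDR binding to the coregulator peptide SRC2-3. Compounds were pin-transferred (23 nl) into the reagent mix and incubated 2 h at room temperature before reading.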
GCN5L2 inh: blocks human GCN5L2 histone acetyltransferase; Q92830; GCN5L2 HAT assay, ThioGlo1 CoA-SH fluorescence; Potency, µM (series often up to 58.9 µM), inactives show at the highest dose activity change, negative = inhibition, actives largely listed as inhibitors; 390,000 tested, 0.21% active; AID 504327; also: % is scaled to controls: 0 for no effect and ±100 for the full control effect
Target sequence (Q92830 whole entry, looked up): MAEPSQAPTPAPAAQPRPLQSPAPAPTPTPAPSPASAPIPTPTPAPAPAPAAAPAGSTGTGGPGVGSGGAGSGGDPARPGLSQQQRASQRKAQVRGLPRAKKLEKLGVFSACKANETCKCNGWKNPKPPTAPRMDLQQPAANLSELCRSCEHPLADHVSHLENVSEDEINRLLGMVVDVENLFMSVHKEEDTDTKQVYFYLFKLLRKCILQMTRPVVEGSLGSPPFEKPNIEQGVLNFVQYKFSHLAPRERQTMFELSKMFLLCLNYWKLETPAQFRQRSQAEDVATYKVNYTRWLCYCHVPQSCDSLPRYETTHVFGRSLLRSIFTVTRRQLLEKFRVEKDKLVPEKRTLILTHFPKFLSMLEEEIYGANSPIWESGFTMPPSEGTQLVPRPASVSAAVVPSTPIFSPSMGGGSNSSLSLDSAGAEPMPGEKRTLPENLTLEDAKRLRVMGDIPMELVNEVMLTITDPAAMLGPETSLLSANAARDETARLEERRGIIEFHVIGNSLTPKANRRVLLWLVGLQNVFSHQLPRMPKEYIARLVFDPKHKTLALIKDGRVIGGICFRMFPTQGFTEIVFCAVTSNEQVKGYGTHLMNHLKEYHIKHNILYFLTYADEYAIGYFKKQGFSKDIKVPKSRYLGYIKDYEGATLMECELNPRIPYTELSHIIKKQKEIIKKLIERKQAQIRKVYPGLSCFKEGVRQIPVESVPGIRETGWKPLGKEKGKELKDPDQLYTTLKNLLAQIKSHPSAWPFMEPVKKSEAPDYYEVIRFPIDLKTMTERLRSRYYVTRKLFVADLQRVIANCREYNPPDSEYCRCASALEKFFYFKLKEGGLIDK
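Fluorescence readout, Ex340nm/Em540nm: ThioGlo1 (50uM final) reacts with free CoA thiol released as 20nM GCN5L2 acetylates H3(1-25) peptide (75uM) using acetyl-CoA (70uM). Compound and enzyme sat 15 min beforehand; 20 min room-temperature reaction.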
* hit, by the source's call; ? = inconclusive; / = no result shown; ! = not confirmed by another sample; [ ] = another dose, or the depositor's remark. Unless noted, calls follow the shape of the dose curve; as a rule, active = well fitted curve in the direction sought with a large enough effect; inconclusive = small, poorly fitted or top-dose-only effect, or another doubt; inactive = no such curve, though single readings can be large; an effect the other way counts as inactive or inconclusive. Potency is read from the fitted curve at half-maximal effect.

SMILES	PLK1 PBD inh	PTAP TSG101 blk	USP1-UAF1 inh	VDR inh	GCN5L2 inh
COc1cc(/C=C2\C(=O)N(CCC#N)N=C2C)ccc1OCC(=O)Nc1ccccc1	1.3µM*	-1%	-20%	?	-2%
Nc1cc(S(=O)(=O)Nc2ccc(Cl)cc2)ccc1N1CCOCC1	5.3µM*	-7%	-9%	?	-11%
CCC(Oc1ccccc1)C(=O)Nc1ccc(OCc2cc(=O)n3ccc(C)cc3n2)cc1 (stereo unspecified)	/	/	-1%	11%	-6%
CCOC(=O)COc1c(Br)cc(/C=C2\SC(=O)N(CC(=O)N3CCCC3)C2=O)cc1OC	17µM*	-5%	-13%	?	-6%[0.501 µM]
COc1ccc(C(C)(C)C)cc1NC(=O)COC(=O)c1ccc([N+](=O)[O-])o1	30µM*	-4%	-12%	-27%	-3%
CCN(Cc1ccccc1)C(=O)Cn1c(=O)n(-c2ccc(Cl)cc2)c(=O)c2c(C)c(C(=O)N(C)C)sc21	/	/	-17%	12%	-9%
CCCNC(=O)C1(C)CCN(CCC(=O)c2ccc(Br)cc2)C1 (stereo unspecified)	11µM*	/	/	/	/
COc1ccc(NC(=S)NC(NC(=O)/C=C/c2ccccc2)C(Cl)(Cl)Cl)cc1 (stereo unspecified)	-14%	-4%	-10%	9%	1µM*
Cc1cc(OCc2nc3ccccc3s2)ccc1N	11µM*	0%	-7%	?	-20%
CN(C(=O)Cc1ccccc1OC(=O)c1ccccc1)c1ccccc1I	/	/	/	2%	/
CN(CC(=O)Nc1ccc([N+](=O)[O-])cc1Br)Cc1c(F)cccc1Cl	27µM*	-2%	-24%	-21%	-2%
CCCCCCCCCCCC1=C(O)C(=O)C=C(O)C1=O	30µM*	-1%	?	?	/
C=C(CN(C)C)C(=O)c1ccc2c(c1)OCO2	15µM*	-1%	-14%	79µM*	/
COCCN(C(=O)CSc1nnc(C)n1Cc1ccccc1)c1c(N)n(Cc2ccccc2)c(=O)[nH]c1=O	27µM*	-3%	0%	-1%	-3%
Cc1ccc(NC(=O)CN2C(=O)N/C(=C/c3cc(C)n(-c4cccc(C(=O)O)c4)c3C)C2=O)cc1	?	0%	-6%	-15%	?
Cc1cccc(-c2nnc(SCC#N)n2C)c1	27µM*	-5%	-19%	-9%	0%
CCOc1ccc(N2CC(NC(=O)Cc3ccccc3)CC2=O)cc1 (stereo unspecified)	/	/	-15%	12%	0%
Clc1ccccc1-c1nccc(-n2ccnc2)n1	/	/	/	?	-29%
COC(=O)C(NNc1ccccc1C)(NC(=O)c1ccc(F)cc1)C(F)(F)F (stereo unspecified)	27µM*	-6%	-15%	-29%	-8%
CN(C)c1ccc(/C=C(\NC(=O)c2ccccc2)C(=O)NCCCn2ccnc2)cc1	-10%	-7%	-18%	13%	-8%
COc1cc(OC)c(Nc2c3c(nc4nc(-c5cccs5)nn24)CCCC3)cc1Cl	/	/	?	0%	-13%
O=C(CCCCn1c(=O)c2ccccc2n(Cc2ccccc2F)c1=O)NCc1ccccc1Cl	/	/	?	10%	-1%
Cc1ccc2occ(CC(=O)N(Cc3ccc(Cl)cc3)Cc3ccco3)c2c1	/	/	-26%	13%	-8%
CN1CCN(c2ncc3nc(-c4cccs4)c(=O)n(Cc4ccc(F)cc4)c3n2)CC1	/	/	/	-20%	-18%
Cn1nnnc1Sc1ncnc2scc(-c3cc4ccccc4o3)c12	/	-1%	/	?	-4%
SMILES	PLK1 PBD inh	PTAP TSG101 blk	USP1-UAF1 inh	VDR inh	GCN5L2 inh
O=S(=O)(c1cccc(-c2n[nH]c(=S)o2)c1)N1CCOCC1	27µM*	-5%	-6%	-14%	-7%
COc1cc(OC)cc(-c2nc(-c3ccccc3OC)no2)c1	27µM*	-2%	-3%	-22%	-12%
CC(=O)Oc1cc2c(C(=O)NCCCN3CCOCC3)c(C)oc2c2ccccc12	30µM*	0%	-19%	-5%	3%
O=S(=O)(NCC(c1ccccc1)N1CCC(O)CC1)c1ccc(Cl)cc1 (stereo unspecified)	21µM*	-2%	-17%	-25%	-1%
CCOc1cc(C(=O)Nc2ccc(-c3nnc4n3CCCCC4)cc2)cc(OCC)c1OCC	/	/	-23%	1%	-4%
Clc1ccc(N=c2ssnc2Cl)nc1	0.95µM*	1%	-7%	5.6µM*	-1%
CCN(CC(=O)Nc1ccc(NC(C)=O)cc1)CC(=O)Nc1cccc2ccccc12	-7%	/	-16%	/	/
